Laboratory results as given in the supplement of paper PMC10849652.
Targets with a hit are over-represented here; the source holds about 8,800 in all. About 0.5% of all pairs of compound and target were hits.

Tests used:
Assay in all cases: log2 fold change, soluble protein after heating vs DMSO (PISA); higher = thermal stabilisation; K562 lysate, 10 uM; active = over 0.2 and 3.5 SD of the protein, either way, in both replicates (recomputed)
vemurafenib = compound: CCCS(=O)(=O)Nc1ccc(F)c(C(=O)c2c[nH]c3ncc(-c4ccc(Cl)cc4)cc23)c1F [vemurafenib]
Summary of the method: (§1)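 To prepare the extract, K562 pellets were dounce-homogenised in PBS pH 7.4 with 1 mM MgCl2, giving crude material at 1 mg/mL protein. This was treated with 10 μM compound for 30 min, then heated in aliquots for 3 min over 48°C-58°C before pooling and addition of NP-40 to 0.5% at 4°C. Centrifugation at 21,000xg for 90 min left soluble protein in the supernatant, which TMTpro 16plex LC-MS/MS quantified with equalised channel sums. Results are log-two fold changes in thermal stability compared with solvent controls, from duplicates.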

[1] = compound: CCCS(=O)(=O)Nc1ccc(F)c(C(=O)c2c[nH]c3ncc(Cl)cc23)c1F
Summary of the method: as §1

[2] = compound: CC[C@@H]1C(=O)N(C)c2cnc(Nc3ccc(C(=O)NC4CCN(C)CC4)cc3OC)nc2N1C1CCCC1
Summary of the method: as §1

volasertib = compound: CC[C@@H]1C(=O)N(C)c2cnc(Nc3ccc(C(=O)N[C@H]4CC[C@H](N5CCN(CC6CC6)CC5)CC4)cc3OC)nc2N1C(C)C [volasertib]
Summary of the method: as §1

[3] = compound: CCn1c(C(=O)N(C2CC2)C2CC2)cc2c3c(ncn3C)c(Nc3cc(C)n(C)n3)nc21
Summary of the method: as §1

[4] = compound: CCn1cc(-c2ccnc3[nH]c(-c4cccc(CN(C)C)c4)cc23)c(-c2ccc(NC(=O)N(C)C)cc2)n1
Summary of the method: as §1

[5] = compound: CN1CCC(CNc2ccc3ncc(-c4cccc(OC(F)(F)F)c4)n3n2)CC1
Summary of the method: as §1

saracatinib = compound: CN1CCN(CCOc2cc(OC3CCOCC3)c3c(Nc4c(Cl)ccc5c4OCO5)ncnc3c2)CC1 [saracatinib]
Summary of the method: as §1

sotrastaurin = compound: CN1CCN(c2nc(C3=C(c4c[nH]c5ccccc45)C(=O)NC3=O)c3ccccc3n2)CC1 [sotrastaurin]
Summary of the method: as §1

barasertib = compound: CCN(CCCOc1ccc2c(Nc3cc(CC(=O)Nc4cccc(F)c4)[nH]n3)ncnc2c1)CCOP(=O)(O)O [barasertib]
Summary of the method: as §1

Measured: log2 fold change

CDK5 (UniProt Q00535)
inactive: vemurafenib -0.021 | [1] 0.022 | [2] -0.08 | volasertib -0.079 | [3] 0.008 | [4] -0.055 | [5] 0.071 | saracatinib -0.008 | sotrastaurin 0.175

ATF7IP2 (UniProt Q5U623)
inactive: vemurafenib 0.062 | [1] -0.041 | barasertib 0.009 | volasertib 0.083 | [3] -0.064 | [4] -0.145 | [5] 0.197 | sotrastaurin 0.031

CCDC32 isoform 2 (UniProt Q9BV29)
inactive: vemurafenib 0.007 | [1] 0 | barasertib 0.351 | [2] -0.041 | volasertib 0.021 | [3] -0.061 | [4] -0.246 | [5] 0.065 | saracatinib 0.021 | sotrastaurin -0.012

ATP6V0A2 (UniProt Q9Y487)
inactive: vemurafenib -0.035 | [1] 0.013 | barasertib 0.037 | [2] 0.071 | volasertib 0.005 | [3] 0.017 | [4] -0.117 | [5] 0.14 | saracatinib -0.007 | sotrastaurin 0.029

CACUL1 (UniProt Q86Y37)
inactive: vemurafenib 0.04 | [1] 0.053 | [2] -0.04 | volasertib 0.106 | [3] -0.072 | [4] 0.012 | [5] -0.111 | saracatinib -0.026 | sotrastaurin 0.103

AUH (UniProt Q13825)
inactive: vemurafenib 0.083 | [1] -0.009 | barasertib 0.004 | [2] 0.042 | volasertib -0.093 | [3] 0 | [4] 0.1 | [5] 0 | saracatinib -0.101 | sotrastaurin 0.047

BCL2L12 (UniProt Q9HB09)
Chain of UniProt Q9HB09 (Q9HB09 whole entry, looked up): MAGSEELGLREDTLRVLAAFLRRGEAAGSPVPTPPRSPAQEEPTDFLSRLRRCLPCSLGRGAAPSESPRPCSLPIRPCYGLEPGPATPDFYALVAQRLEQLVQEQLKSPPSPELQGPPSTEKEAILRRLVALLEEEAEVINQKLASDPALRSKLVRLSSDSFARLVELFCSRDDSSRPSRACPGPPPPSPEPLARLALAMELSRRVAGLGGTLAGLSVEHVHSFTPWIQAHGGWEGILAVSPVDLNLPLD
inactive: vemurafenib -0.032 | [1] 0.08 | barasertib 0.166 | [2] 0.013 | volasertib -0.06 | [3] 0.087 | [4] 0.018 | [5] 0.116 | saracatinib 0.057 | sotrastaurin -0.007

BLOC1S6 (UniProt Q9UL45)
Chain of UniProt Q9UL45 (Q9UL45 whole entry, looked up): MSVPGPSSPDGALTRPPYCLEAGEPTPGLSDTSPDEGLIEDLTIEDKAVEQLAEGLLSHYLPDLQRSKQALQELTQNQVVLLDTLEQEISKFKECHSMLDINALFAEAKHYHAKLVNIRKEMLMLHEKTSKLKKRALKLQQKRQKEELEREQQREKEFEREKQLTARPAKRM
inactive: vemurafenib 0.005 | [1] 0.007 | barasertib -0.012 | [2] 0.013 | volasertib 0.032 | [3] 0.043 | [4] 0.048 | [5] 0.009 | saracatinib -0.034 | sotrastaurin -0.06

CCNK isoform 4 (UniProt O75909)
inactive: vemurafenib -0.013 | [1] 0.006 | barasertib -0.028 | [2] 0.04 | volasertib -0.009 | [3] -0.007 | [4] -0.185 | [5] 0.095 | saracatinib 0.049 | sotrastaurin 0.004

CANX (UniProt D6RHJ3)
inactive: vemurafenib -0.033 | [1] -0.04 | volasertib 0.017

CDC7 (UniProt O00311)
inactive: vemurafenib 0.065 | [1] 0.073 | barasertib -0.005 | [2] 0.039 | volasertib -0.097 | [3] -0.003 | [4] -0.01 | [5] -0.073 | saracatinib 0.004 | sotrastaurin 0.036

CDK8 (UniProt P49336)
inactive: vemurafenib 0.065 | [1] 0.138 | barasertib 0.002 | volasertib -0.083 | [3] -0.011 | [4] -0.134 | [5] 0.045 | saracatinib 0.109 | sotrastaurin -0.001

BAHCC1 (UniProt Q9P281)
Chain of UniProt Q9P281 (Q9P281 whole entry, looked up): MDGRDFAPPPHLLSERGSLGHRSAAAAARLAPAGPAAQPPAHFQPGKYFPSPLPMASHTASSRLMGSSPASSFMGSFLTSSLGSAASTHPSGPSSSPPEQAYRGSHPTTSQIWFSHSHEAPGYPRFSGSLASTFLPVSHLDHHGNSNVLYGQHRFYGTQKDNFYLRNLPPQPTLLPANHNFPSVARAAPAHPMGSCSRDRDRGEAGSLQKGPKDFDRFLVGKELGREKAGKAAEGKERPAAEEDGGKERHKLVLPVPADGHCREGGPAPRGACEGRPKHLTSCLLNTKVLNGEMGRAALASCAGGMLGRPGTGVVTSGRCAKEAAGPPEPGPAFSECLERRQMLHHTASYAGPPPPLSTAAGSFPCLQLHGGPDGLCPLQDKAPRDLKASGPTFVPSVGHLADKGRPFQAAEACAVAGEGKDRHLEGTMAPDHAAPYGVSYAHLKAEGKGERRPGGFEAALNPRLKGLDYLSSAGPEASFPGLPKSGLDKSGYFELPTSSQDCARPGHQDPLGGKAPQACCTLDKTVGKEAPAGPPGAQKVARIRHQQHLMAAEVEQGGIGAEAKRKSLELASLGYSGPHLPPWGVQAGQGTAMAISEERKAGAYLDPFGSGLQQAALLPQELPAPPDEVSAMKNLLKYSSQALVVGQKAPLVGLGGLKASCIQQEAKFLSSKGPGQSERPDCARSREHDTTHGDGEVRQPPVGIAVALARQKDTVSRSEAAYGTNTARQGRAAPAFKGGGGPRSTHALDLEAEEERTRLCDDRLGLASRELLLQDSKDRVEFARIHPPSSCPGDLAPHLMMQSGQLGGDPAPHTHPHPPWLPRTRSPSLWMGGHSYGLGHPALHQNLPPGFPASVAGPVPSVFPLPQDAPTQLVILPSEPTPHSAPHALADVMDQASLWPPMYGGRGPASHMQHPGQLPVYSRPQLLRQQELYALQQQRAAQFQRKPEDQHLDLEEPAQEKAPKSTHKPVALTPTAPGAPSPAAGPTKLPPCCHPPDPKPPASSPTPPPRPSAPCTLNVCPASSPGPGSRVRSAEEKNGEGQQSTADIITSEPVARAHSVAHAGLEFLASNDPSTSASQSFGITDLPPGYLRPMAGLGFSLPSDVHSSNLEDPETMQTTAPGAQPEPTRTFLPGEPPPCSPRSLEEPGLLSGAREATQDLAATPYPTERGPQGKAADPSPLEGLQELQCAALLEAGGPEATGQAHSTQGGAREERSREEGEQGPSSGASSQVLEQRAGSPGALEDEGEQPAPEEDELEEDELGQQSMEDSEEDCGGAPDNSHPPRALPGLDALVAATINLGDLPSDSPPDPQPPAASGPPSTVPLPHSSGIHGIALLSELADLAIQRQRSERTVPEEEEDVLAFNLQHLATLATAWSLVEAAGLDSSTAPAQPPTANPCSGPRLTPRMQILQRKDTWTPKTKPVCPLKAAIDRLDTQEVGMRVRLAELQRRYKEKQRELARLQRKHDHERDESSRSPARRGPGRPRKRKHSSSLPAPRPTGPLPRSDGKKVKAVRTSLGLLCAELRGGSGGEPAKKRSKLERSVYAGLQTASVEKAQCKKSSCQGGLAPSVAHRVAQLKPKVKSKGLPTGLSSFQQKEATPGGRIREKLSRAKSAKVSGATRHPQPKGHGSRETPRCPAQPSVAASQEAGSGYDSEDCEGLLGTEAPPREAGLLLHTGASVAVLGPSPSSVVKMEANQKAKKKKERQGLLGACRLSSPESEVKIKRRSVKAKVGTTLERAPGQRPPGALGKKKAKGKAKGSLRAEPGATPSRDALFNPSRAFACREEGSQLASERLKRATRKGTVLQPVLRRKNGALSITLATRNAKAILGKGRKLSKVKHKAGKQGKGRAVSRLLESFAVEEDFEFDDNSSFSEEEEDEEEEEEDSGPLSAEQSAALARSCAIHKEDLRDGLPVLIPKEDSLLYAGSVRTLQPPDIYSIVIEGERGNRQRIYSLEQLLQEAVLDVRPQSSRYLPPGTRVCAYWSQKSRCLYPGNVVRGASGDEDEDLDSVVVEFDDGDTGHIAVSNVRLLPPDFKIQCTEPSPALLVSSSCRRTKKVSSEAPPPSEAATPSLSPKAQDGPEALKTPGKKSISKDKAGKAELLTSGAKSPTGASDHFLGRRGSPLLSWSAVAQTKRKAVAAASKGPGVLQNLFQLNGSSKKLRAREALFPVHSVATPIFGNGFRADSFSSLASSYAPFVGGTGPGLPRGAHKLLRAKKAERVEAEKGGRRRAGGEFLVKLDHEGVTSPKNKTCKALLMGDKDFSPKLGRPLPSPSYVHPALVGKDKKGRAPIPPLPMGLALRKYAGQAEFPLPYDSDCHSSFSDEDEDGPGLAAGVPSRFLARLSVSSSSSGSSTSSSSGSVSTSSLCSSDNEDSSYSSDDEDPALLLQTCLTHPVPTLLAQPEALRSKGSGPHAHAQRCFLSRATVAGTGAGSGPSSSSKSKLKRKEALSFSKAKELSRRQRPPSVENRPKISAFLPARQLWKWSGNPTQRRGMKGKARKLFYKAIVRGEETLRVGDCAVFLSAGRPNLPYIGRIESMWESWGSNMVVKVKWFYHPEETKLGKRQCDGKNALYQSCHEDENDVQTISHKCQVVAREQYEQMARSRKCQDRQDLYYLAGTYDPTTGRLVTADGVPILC
inactive: vemurafenib 0.11 | [1] 0.004 | [2] -0.247 | volasertib 0 | [4] 0.415 | [5] 0.219 | saracatinib 0.025 | sotrastaurin 0.127

CEP41 (UniProt Q9BYV8)
Chain of UniProt Q9BYV8 (Q9BYV8 whole entry, looked up): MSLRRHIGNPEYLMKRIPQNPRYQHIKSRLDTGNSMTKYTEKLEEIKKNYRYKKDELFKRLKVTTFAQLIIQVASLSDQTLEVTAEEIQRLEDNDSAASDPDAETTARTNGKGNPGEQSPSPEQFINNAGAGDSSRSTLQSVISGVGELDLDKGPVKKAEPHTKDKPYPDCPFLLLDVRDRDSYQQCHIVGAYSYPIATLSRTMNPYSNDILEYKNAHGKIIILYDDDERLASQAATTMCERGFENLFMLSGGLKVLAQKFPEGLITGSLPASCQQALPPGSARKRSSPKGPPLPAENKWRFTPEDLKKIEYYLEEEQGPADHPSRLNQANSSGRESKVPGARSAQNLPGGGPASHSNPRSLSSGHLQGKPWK
inactive: vemurafenib -0.022 | [1] 0.108 | barasertib 0.03 | [2] 0.018 | volasertib -0.023 | [4] 0.02 | [5] -0.009 | saracatinib -0.032 | sotrastaurin 0.03

C16orf70 (UniProt Q9BSU1)
inactive: vemurafenib 0.053 | [1] 0.086 | barasertib -0.016 | [2] 0 | volasertib -0.038 | [3] 0.018 | saracatinib -0.037 | sotrastaurin 0.031

CBFA2T3 (UniProt O75081)
Chain of UniProt O75081 (O75081 whole entry, looked up): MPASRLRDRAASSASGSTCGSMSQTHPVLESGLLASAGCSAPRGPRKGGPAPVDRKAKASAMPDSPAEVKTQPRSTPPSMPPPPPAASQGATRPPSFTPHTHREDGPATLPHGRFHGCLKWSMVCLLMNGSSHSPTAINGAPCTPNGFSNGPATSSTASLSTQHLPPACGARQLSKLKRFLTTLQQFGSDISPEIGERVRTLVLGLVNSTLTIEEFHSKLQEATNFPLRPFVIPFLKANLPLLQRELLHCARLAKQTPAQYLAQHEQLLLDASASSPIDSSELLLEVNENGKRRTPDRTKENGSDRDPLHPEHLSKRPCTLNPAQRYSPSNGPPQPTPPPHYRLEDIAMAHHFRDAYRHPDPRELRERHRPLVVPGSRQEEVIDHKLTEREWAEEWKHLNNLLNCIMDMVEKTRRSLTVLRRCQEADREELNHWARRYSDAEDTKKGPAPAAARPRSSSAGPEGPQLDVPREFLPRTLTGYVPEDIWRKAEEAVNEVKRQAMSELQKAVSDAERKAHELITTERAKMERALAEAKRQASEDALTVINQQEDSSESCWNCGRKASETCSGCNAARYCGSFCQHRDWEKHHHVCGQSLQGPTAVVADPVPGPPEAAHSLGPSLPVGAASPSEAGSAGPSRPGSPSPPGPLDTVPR
inactive: vemurafenib -0.043 | [1] 0.018 | barasertib -0.055 | [2] 0.003 | volasertib -0.02 | [3] -0.007 | [4] -0.023 | [5] -0.018 | saracatinib 0.021 | sotrastaurin 0.015

C1orf131 isoform 5 (UniProt Q8NDD1)
inactive: vemurafenib 0.034 | [1] 0.026 | [2] 0.148 | volasertib -0.029 | [3] -0.042 | [4] -0.242 | [5] 0.095 | saracatinib -0.009 | sotrastaurin 0.017

CAMK1 (UniProt Q14012)
inactive: vemurafenib -0.094 | barasertib 0.027 | [2] 0.106 | volasertib -0.018 | [3] -0.06 | [4] -0.095 | [5] 0.272 | saracatinib -0.061 | sotrastaurin -0.016

CAPNS1 (UniProt K7ES78)
inactive: vemurafenib 0.143 | [1] -0.07 | volasertib 0.033 | [3] 0.076 | saracatinib 0.12 | sotrastaurin -0.071

CARNMT1 (UniProt Q8N4J0)
inactive: vemurafenib 0.04 | [1] 0.008 | barasertib -0.012 | [2] -0.013 | volasertib -0.005 | [3] -0.044 | [5] 0.063 | saracatinib 0.04 | sotrastaurin 0.017
active: [4] -0.422

CAMK2B (UniProt Q13554)
Chain of UniProt Q13554 (Q13554 whole entry, looked up): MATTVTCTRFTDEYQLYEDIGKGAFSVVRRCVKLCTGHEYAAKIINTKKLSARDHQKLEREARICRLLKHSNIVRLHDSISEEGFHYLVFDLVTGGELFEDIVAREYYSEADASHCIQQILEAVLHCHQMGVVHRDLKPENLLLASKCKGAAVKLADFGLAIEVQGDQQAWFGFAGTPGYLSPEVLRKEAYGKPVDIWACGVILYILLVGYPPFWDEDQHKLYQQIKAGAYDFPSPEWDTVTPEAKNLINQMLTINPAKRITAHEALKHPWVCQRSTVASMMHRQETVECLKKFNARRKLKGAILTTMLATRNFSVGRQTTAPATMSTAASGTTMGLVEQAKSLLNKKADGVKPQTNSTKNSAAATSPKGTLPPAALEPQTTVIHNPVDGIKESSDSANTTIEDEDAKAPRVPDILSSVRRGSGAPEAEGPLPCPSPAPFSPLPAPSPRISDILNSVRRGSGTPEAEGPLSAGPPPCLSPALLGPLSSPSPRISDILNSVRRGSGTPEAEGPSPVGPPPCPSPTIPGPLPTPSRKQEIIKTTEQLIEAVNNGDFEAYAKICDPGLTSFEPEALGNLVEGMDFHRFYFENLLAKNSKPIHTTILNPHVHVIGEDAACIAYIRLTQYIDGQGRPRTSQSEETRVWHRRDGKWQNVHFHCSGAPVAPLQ
inactive: vemurafenib 0.011 | [1] -0.058 | barasertib 0.014 | volasertib -0.145 | [3] 0.022 | [4] -0.021 | [5] 0.049 | saracatinib -0.077

BLM (UniProt P54132)
inactive: vemurafenib 0.007 | [1] 0.013 | barasertib -0.071 | [2] -0.063 | volasertib -0.029 | [3] 0.054 | [4] 0.247 | [5] -0.14 | saracatinib -0.014 | sotrastaurin -0.01

BRD3 (UniProt Q15059)
active: [2] 0.451
inactive: vemurafenib -0.046 | [1] 0.038 | barasertib -0.087 | volasertib 0.263 | [4] -0.143 | [5] 0.188 | saracatinib 0.008 | sotrastaurin -0.082

BTK isoform 2 (UniProt Q06187)
inactive: vemurafenib -0.014 | [1] 0.013 | barasertib 0.128 | volasertib -0.106 | [3] 0.01 | [4] -0.147 | [5] 0.053 | saracatinib 0.058 | sotrastaurin -0.026

BRAT1 (UniProt Q6PJG6)
inactive: vemurafenib 0.011 | [1] -0.014 | barasertib 0.042 | [2] -0.086 | volasertib -0.046 | [3] 0.055 | [4] -0.023 | [5] -0.007 | saracatinib 0.016 | sotrastaurin 0.037

ATAD1 (UniProt Q8NBU5)
inactive: vemurafenib 0.052 | [1] -0.072 | barasertib -0.008 | [2] 0.024 | volasertib -0.018 | [3] -0.041 | [4] -0.04 | [5] -0.03 | saracatinib -0.031 | sotrastaurin 0.06

CDC16 (UniProt Q13042)
inactive: vemurafenib -0.042 | [1] 0.001 | barasertib -0.018 | [2] -0.074 | volasertib -0.063 | [3] 0.043 | [4] 0.046 | [5] -0.041 | saracatinib -0.005 | sotrastaurin 0.02

CEBPZOS (UniProt A8MTT3)
inactive: vemurafenib 0.031 | [1] -0.026 | [2] -0.048 | volasertib -0.007 | [3] 0.024 | [4] -0.176 | [5] 0.041 | saracatinib 0.03 | sotrastaurin -0.005

CD80 (UniProt P33681)
Chain of UniProt P33681 (P33681 whole entry, looked up): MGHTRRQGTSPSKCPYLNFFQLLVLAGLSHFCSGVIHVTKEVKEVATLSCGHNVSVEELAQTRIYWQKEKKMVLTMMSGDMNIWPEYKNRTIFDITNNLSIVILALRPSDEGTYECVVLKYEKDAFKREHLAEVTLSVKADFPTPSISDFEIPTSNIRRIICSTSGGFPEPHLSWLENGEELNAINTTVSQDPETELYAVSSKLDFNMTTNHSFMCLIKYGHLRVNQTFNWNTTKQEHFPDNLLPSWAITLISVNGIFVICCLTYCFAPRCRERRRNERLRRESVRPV
inactive: vemurafenib 0.115 | [1] -0.113 | [2] 0.063 | volasertib -0.001 | [3] -0.011 | [4] 0.239 | [5] -0.177 | saracatinib -0.069 | sotrastaurin 0.032

CBX5 (UniProt P45973)
inactive: vemurafenib 0.028 | [1] 0.026 | barasertib -0.025 | [2] 0.018 | volasertib 0.016 | [3] -0.073 | [5] 0.066 | saracatinib 0.001 | sotrastaurin 0.016
active: [4] -0.215

C1orf112 (UniProt Q9NSG2)
inactive: vemurafenib 0 | [1] 0.006 | barasertib -0.04 | [2] -0.065 | volasertib 0.034 | [3] 0.037 | [4] 0.171 | [5] -0.059 | saracatinib 0.065 | sotrastaurin 0.025
